Experiment [1] is described as follows: ATG_XTT_Cytotoxicity: Cytotoxicity Assessment in the Attagene TRANS-FACTORIAL HepG2 Assay (AID 2283584).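 For AC50: XTT signal for cell number as viability in transfected HepG2 cells; cells exposed to compound for 24 h before reading; active means loss of viability signal versus DMSO baseline.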 Put shortly:
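HepG2 cells transiently transfected with GAL4-UAS multiple reporter units, dosed 24 h; cytotoxicity read by XTT as loss of signal versus DMSO baseline.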

Experiment [2] concerns the target Cellular tumor antigen p53 (Homo sapiens) (UniProt P04637). Description: TOX21_p53_BLA_p2_ratio: Tox21 HCT-116 p53 Agonism Beta-lactamase Assay, Ratio, Phase 2 (AID 2283592). Put shortly:
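First, HCT116 reporter cells settle for 5 h at 37C. Next, DMSO compound solutions are pinned in (217-fold dilution) and left 16 h. Finally, CCF4-AM substrate is loaded 2 h at room temperature and the 460/530 nm ratio read.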

Experiment [3] is described as follows: TOX21_p53_BLA_p3_viability: Viability Assessment in the Tox21 HCT-116 p53 Agonism Beta-lactamase Assay, Phase 3 (AID 2283593).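 Note: cells exposed to compound for 16 h before reading.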 Put shortly: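 Cellular ATP was quantified by CellTiter-Glo luminescence, read after 30 min at room temperature. Beforehand, HCT116 cells (4000/well) received compound 5 h post-seeding, 217-fold diluted from DMSO, then incubated 16 h at 37C.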

Experiment [4] concerns the target Cellular tumor antigen p53 (Homo sapiens) (UniProt P04637). Description: TOX21_p53_BLA_p3_ratio: Tox21 HCT-116 p53 Agonism Beta-lactamase Assay, Ratio, Phase 3 (AID 2283596). Put shortly: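 Cells were seeded at 4000/well, rested 5 h at 37C, then dosed with DMSO compound solutions (217-fold dilution) for 16 h. CCF4-AM substrate was loaded for 2 h at room temperature, and the 460/530 nm emission ratio was fitted for gain of signal versus DMSO.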

A short description of experiment [5]: TOX21_p53_BLA_p4_viability: Viability Assessment in the Tox21 HCT-116 p53 Agonism Beta-lactamase Assay, Phase 4 (AID 2283597).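 Note: hits lower the luminescence signal meaning cytotoxicity.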 Put shortly: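 4000 HCT116 cells per well; 5 h attachment; compounds from DMSO, 217-fold dilution; 16 h at 37C. Then CCF4-AM, 2 h RT, followed by CellTiter-Glo, 30 min RT, luminescence. Decrease = cytotoxicity.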
The nature of experiment [6]: TOX21_p53_BLA_p5_viability: Viability Assessment in the Tox21 HCT-116 p53 Agonism Beta-lactamase Assay, Phase 5 (AID 2283600). The essentials: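 Decreased CellTiter-Glo luminescence denotes lost viability. Exposure: 16 h at 37C, 5% CO2, with compounds from DMSO stocks diluted 217-fold in wells of 4000 cells.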
Experiment [7] has as its target Cellular tumor antigen p53 (Homo sapiens) (UniProt P04637). The experiment is described as follows: TOX21_p53_BLA_p4_ratio: Tox21 HCT-116 p53 Agonism Beta-lactamase Assay, Ratio, Phase 4 (AID 2283601). The essentials:
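Signal is the blue/green (460nm/530nm) ratio of cleaved versus uncleaved CCF4-AM substrate, read after 2 h substrate loading. Cells were HCT116 carrying the p53-responsive beta-lactamase reporter, dosed 16 h at 37C, 5% CO2; CellTiter-Glo measured in parallel.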

The target is the same in experiment [8]. Description: TOX21_p53_BLA_p5_ratio: Tox21 HCT-116 p53 Agonism Beta-lactamase Assay, Ratio, Phase 5 (AID 2283599). The essentials:
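Beta-lactamase reporter ratio (blue 460 nm over green 530 nm, 405 nm excitation) after 2 h CCF4-AM loading, in HCT-116 cells exposed 16 h at 37 C to compounds pinned at 217-fold dilution. Increases relative to DMSO baseline scored.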

For orientation: AC50 means the concentration giving half of the maximal activity seen.

Several values for one entry are separate records, joined by “and”; a condition that tells them apart may be missing. Equal values may be shown once. Inconclusive results are not listed. The source holds several records for some structures; these can differ, active in one and inactive in another. Activity calls are given as the source filed them. Rule for the calls: active = hit-call score of the fitted dose curve at least 0.9, where 1 is the maximum; inconclusive = response in the unintended direction; inactive = score below 0.9.

Cellular tumor antigen p53 (Homo sapiens), sequence (P04637 whole entry, looked up): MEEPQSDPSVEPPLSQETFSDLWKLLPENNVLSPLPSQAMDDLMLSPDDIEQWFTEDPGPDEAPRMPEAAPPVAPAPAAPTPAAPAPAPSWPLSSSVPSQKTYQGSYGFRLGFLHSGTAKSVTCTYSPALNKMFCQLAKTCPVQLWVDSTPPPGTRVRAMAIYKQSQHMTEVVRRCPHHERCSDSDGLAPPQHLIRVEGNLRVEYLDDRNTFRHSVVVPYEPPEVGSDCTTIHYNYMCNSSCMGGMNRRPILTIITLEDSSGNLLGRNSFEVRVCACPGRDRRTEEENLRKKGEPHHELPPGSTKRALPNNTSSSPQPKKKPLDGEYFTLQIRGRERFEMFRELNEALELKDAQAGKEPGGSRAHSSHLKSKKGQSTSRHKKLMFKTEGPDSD

Regarding `O=c1cc[nH]c(=S)[nH]1`, the call in experiment [1], in experiment [2], in experiment [3], in experiment [4], in experiment [5] and in experiment [6] was inactive. In experiment [7], the result was inactive.

Regarding `C1=Cc2ccccc2C1`, the result in experiment [1], in experiment [2], in experiment [3], in experiment [5] and in experiment [6] was inactive.

Regarding `CC(C)=CCC[C@H](C)CCO`, the compound was called inactive in experiment [1], in experiment [2], in experiment [3], in experiment [4], in experiment [5] and in experiment [6].

`CC(C)(C)C(=O)C=Cc1ccc(Cl)cc1`: the result in experiment [1], in experiment [2], in experiment [3], in experiment [4], in experiment [5] and in experiment [7] was inactive.

With `O=C1CCCCCN1SSN1CCCCCC1=O`, the compound was called inactive in experiment [1], in experiment [3], in experiment [4], in experiment [5], in experiment [6] and in experiment [7]. In experiment [2], the AC50 was 86.6 µM (active).

In the case of `CCOC(=O)N1CCC(=C2c3ccc(Cl)cc3CCc3cccnc32)CC1`, the AC50 is 47.5 µM (active) in experiment [1]; 36.5 µM (active) and 12.9 µM (active) in experiment [2]; 79.9 µM (active) in experiment [3]; 43.3 µM (active) and 22.4 µM (active) in experiment [4]; 49.6 µM (active) in experiment [8]; 75.4 µM (active) in experiment [6]. The result in experiment [3], in experiment [5], in experiment [8], in experiment [6] and in experiment [7] was inactive.

As for `CCC(C)(C)C1CCCCC1OC(C)=O` (stereo not given), the outcome in experiment [1], in experiment [2], in experiment [3], in experiment [4], in experiment [8] and in experiment [6] was inactive. Moreover, the outcome in experiment [7] was inactive.

Turning to `CCCCCCCCO[C@@H]1O[C@H](CO)[C@@H](O)[C@H](O)[C@H]1O`, the outcome in experiment [1], in experiment [2], in experiment [3], in experiment [4], in experiment [8] and in experiment [7] was inactive.

As for `N=c1ccn2c(n1)O[C@H]1[C@H](O)[C@@H](CO)O[C@H]12`, the result in experiment [1], in experiment [3], in experiment [5] and in experiment [6] was inactive. In addition, the AC50 is 1 µM (active) and 2.41 µM (active) in experiment [2]; 2.17 µM (active) and 3.17 µM (active) in experiment [4]; 2.67 µM (active) and 729 nM (active) in experiment [8]; 1.27 µM (active) and 1.19 µM (active) in experiment [7].

As to `CC(C)c1ccc(C=O)cc1`, the result in experiment [1], in experiment [2] and in experiment [3] was inactive.

Turning to `c1c[nH]cn1`, the result in experiment [1], in experiment [2], in experiment [3], in experiment [4], in experiment [8] and in experiment [7] was inactive.

With `Cc1cc(C)c(C)c(O)c1`, the compound was classed as inactive in experiment [1], in experiment [2], in experiment [3], in experiment [5], in experiment [8] and in experiment [7].

Consider `O=S(=O)(O)c1ccccc1C=Cc1ccc(-c2ccc(C=Cc3ccccc3S(=O)(=O)O)cc2)cc1`, for which the compound was classed as inactive in experiment [1], in experiment [2], in experiment [3], in experiment [4] and in experiment [6]. Besides, in experiment [7], the AC50 was 11.4 µM (active).

In the case of `C=CCCCCCCCCC(=O)OCCCC`, the compound was classed as inactive in experiment [1], in experiment [2], in experiment [3], in experiment [4] and in experiment [6].

Consider `CCCCOCCOC(=O)COc1nc(Cl)c(Cl)cc1Cl`, for which the compound was classed as inactive in experiment [1], in experiment [2], in experiment [3], in experiment [4], in experiment [5] and in experiment [6]. Moreover, the result in experiment [7] was inactive.

Regarding `C=C[Si](OC(C)=O)(OC(C)=O)OC(C)=O`, the outcome in experiment [1], in experiment [2], in experiment [3], in experiment [4], in experiment [8] and in experiment [6] was inactive. For the same compound, the result in experiment [7] was inactive.

As to `O=C(Oc1ccccc1)c1ccc2ccccc2c1O`, the compound was classed as inactive in experiment [1], in experiment [2], in experiment [3], in experiment [4], in experiment [5] and in experiment [8]. In addition, the compound was called inactive in experiment [6] and in experiment [7].

Consider `CN1C(=O)N(C)C(O)C1O` (stereo not given), for which the outcome in experiment [1], in experiment [2], in experiment [3], in experiment [4], in experiment [5] and in experiment [8] was inactive. Further, the compound was called inactive in experiment [6] and in experiment [7].

Consider `C=C(C)[C@@H]1CCC2=CCC[C@@H](C)[C@]2(C)C1`, for which the compound was classed as inactive in experiment [1], in experiment [2], in experiment [3], in experiment [5], in experiment [8] and in experiment [7].

As for `C(=CC=Nc1ccccc1)C=CNc1ccccc1`, the outcome in experiment [1], in experiment [2], in experiment [3], in experiment [4], in experiment [5] and in experiment [8] was inactive. Further, the compound was classed as inactive in experiment [6].

Take `O=c1[nH]nc(-c2ccc([N+](=O)[O-])o2)o1`: the outcome in experiment [1], in experiment [2], in experiment [3], in experiment [4], in experiment [5] and in experiment [8] was inactive. The result in experiment [6] and in experiment [7] was inactive.

As for `CC/C=C\CCOC(=O)CCCCC`, the outcome in experiment [1], in experiment [2], in experiment [3], in experiment [4], in experiment [8] and in experiment [7] was inactive.

Consider `[Cl][Bi]([Cl])([c]1ccccc1)([c]1ccccc1)[c]1ccccc1`, for which the AC50 in experiment [1] was 7.84 µM (active); in experiment [2], 18.4 µM (active); in experiment [3], 71.4 µM (active); in experiment [4], 76.2 µM (active); in experiment [5], 11.2 µM (active); in experiment [8], 67.7 µM (active). In addition, the half-maximal activity concentration (AC50) in experiment [6] was 58.1 µM (active); in experiment [7] it was 14.1 µM (active).

On to `NC(=O)OCC(COC(N)=O)c1ccccc1`, for which the result in experiment [1], in experiment [2], in experiment [3], in experiment [4], in experiment [8] and in experiment [6] was inactive. Also, the result in experiment [7] was inactive.

For the compound `CN(C)c1ccc(C(=N)c2ccc(N(C)C)cc2)cc1`, the compound was called inactive in experiment [1], in experiment [3], in experiment [5] and in experiment [6]. Besides, the AC50 is 896 nM (active) and 2.2 µM (active) in experiment [2]; 13.2 µM (active) and 6.84 µM (active) in experiment [4]; 2.63 µM (active) and 2.56 µM (active) in experiment [8]; 936 nM (active) and 1.49 µM (active) in experiment [7].

As to `CCCCCCC1(C)CCC(=O)O1` (stereo not given), the outcome in experiment [1], in experiment [2], in experiment [3], in experiment [4] and in experiment [7] was inactive.

Consider `CC=C1CC2C=CC1C2` (stereo not given), for which the call in experiment [1], in experiment [2], in experiment [3], in experiment [4], in experiment [6] and in experiment [7] was inactive.
